Test results from the supplement of paper PMC11001985.

compound: C#CCNC(=O)CCSSCCC(=O)NCCc1ccc(C=O)c(C=O)c1; experiment: lysine labeling ratio R10:1 (500 µM / 50 µM probe), SILAC-ABPP in living cells; higher = lower intrinsic lysine reactivity toward the probe, active = 2 or less; conditions: HeLa; probe concentrations 500 vs 50 µM
Procedure, shortened: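 Forward and reverse SILAC label swaps were used with living light and heavy HeLa cells in PBS at room temperature, which were given an alkyne-tagged, disulfide-linked lysine probe at 50 µM or 500 µM. R is the per-lysine filtered median high-probe/low-probe MS1 peptide ratio, with the median then taken across both swap directions. Values are limited to 20.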

UniProt P26006, sequence (P26006 whole entry): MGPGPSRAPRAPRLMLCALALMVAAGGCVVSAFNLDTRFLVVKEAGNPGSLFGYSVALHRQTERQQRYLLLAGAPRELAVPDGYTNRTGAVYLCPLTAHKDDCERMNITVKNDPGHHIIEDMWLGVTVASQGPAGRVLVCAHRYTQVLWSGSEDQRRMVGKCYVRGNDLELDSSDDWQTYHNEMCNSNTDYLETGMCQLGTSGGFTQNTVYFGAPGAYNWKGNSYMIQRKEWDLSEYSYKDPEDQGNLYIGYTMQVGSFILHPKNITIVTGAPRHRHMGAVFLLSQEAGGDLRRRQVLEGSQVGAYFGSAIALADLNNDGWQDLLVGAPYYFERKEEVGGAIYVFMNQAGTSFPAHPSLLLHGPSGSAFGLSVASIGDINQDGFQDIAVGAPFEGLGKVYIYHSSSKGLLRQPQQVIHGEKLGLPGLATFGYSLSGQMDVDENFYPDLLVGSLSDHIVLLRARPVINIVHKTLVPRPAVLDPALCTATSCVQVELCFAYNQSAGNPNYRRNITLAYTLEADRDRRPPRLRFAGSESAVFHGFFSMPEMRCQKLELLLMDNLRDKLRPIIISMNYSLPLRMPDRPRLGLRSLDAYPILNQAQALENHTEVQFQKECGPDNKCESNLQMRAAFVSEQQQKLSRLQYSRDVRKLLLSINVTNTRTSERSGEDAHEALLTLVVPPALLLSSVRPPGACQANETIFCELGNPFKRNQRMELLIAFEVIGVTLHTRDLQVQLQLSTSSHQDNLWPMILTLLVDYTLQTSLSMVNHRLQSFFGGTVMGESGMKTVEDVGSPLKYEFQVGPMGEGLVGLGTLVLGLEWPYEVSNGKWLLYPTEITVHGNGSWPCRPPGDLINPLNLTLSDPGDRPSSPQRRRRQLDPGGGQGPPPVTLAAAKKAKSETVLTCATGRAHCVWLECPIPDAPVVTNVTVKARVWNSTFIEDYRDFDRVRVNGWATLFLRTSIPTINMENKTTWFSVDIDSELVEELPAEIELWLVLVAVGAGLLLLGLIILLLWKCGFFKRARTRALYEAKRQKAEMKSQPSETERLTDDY
UniProt Q96IZ0, sequence (Q96IZ0 whole entry): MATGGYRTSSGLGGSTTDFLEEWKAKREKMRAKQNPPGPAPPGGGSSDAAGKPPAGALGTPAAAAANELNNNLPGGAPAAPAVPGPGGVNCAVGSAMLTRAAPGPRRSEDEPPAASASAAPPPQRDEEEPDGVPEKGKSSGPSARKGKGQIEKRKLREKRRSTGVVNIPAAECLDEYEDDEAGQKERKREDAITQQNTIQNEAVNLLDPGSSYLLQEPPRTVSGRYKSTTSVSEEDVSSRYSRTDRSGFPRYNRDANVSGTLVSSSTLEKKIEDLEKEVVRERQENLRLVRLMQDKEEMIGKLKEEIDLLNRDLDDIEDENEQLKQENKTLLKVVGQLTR
UniProt P46940, sequence (P46940 whole entry): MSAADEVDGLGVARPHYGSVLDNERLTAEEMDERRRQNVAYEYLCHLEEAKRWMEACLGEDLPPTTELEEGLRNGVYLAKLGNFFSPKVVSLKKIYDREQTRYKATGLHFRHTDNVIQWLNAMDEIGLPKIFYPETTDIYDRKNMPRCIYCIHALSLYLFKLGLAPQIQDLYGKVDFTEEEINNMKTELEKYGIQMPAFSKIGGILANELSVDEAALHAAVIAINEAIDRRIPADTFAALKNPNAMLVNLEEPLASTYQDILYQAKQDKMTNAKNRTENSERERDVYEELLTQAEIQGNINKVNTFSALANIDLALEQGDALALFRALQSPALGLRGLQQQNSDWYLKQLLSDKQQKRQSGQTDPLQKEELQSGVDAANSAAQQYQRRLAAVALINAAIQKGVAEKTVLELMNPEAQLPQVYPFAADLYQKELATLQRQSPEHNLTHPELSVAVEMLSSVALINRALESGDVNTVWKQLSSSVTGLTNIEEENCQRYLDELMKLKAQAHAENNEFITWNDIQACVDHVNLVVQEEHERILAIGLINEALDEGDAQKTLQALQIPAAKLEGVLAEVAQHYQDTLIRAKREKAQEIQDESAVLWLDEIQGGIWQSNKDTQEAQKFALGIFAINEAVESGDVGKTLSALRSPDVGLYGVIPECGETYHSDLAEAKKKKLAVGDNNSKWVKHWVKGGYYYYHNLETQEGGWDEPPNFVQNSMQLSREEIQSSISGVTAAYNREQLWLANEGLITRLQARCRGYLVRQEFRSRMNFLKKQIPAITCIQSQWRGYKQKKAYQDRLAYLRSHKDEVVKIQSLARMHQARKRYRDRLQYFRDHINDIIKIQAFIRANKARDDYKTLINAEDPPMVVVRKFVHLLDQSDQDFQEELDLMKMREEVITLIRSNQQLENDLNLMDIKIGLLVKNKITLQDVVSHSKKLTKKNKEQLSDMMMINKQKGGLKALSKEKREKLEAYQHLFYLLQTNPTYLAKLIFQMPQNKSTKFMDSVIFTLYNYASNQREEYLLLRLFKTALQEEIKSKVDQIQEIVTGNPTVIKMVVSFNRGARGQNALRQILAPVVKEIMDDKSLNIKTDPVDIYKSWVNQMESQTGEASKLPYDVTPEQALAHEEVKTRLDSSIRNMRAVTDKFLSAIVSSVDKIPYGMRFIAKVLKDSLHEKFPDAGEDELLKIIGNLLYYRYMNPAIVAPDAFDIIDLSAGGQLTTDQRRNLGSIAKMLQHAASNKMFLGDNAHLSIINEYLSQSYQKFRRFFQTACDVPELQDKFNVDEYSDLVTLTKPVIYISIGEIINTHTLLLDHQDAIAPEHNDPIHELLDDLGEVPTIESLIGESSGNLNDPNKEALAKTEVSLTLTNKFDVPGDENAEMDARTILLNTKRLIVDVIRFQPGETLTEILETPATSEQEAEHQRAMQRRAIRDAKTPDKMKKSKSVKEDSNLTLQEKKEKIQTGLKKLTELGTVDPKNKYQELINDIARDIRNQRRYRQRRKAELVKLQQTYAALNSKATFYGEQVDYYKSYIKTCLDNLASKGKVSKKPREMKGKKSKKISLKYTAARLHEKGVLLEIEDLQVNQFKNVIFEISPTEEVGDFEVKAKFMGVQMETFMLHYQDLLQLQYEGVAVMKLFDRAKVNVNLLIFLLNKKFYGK
UniProt Q15084, sequence (Q15084 whole entry): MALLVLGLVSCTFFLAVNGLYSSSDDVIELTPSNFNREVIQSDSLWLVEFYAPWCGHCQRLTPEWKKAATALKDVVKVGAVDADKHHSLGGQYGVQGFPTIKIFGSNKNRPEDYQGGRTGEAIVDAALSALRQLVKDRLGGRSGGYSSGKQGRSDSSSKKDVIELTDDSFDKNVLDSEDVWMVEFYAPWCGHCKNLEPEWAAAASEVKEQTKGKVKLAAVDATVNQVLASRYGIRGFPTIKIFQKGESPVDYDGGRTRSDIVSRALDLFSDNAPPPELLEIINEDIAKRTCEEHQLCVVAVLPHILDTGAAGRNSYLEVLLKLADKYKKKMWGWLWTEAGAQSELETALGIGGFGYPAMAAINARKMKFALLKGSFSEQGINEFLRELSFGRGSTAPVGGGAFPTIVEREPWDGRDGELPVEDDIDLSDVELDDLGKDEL
UniProt P49368, sequence (P49368 whole entry): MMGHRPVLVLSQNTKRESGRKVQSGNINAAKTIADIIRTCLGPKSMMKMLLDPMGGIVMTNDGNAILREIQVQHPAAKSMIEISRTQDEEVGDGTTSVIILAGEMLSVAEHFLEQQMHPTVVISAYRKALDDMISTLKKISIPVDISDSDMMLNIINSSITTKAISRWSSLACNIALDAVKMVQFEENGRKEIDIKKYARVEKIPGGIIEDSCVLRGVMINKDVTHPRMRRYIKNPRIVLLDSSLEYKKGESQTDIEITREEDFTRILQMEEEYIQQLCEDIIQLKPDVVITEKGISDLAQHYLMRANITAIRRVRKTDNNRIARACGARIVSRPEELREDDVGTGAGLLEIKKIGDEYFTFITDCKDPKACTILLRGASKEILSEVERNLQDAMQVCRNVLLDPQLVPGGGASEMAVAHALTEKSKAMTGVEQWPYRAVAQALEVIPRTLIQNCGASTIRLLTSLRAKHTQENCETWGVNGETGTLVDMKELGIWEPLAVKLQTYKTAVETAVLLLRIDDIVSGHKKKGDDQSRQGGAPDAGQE
UniProt Q9UKY7, sequence (Q9UKY7 whole entry): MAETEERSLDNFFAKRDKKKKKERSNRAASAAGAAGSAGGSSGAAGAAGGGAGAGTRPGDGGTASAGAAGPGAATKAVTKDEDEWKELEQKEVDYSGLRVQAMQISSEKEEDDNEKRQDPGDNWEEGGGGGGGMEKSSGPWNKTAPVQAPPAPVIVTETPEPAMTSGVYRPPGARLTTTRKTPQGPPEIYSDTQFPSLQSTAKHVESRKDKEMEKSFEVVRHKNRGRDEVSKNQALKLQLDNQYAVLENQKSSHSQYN
UniProt P30101, sequence (P30101 whole entry): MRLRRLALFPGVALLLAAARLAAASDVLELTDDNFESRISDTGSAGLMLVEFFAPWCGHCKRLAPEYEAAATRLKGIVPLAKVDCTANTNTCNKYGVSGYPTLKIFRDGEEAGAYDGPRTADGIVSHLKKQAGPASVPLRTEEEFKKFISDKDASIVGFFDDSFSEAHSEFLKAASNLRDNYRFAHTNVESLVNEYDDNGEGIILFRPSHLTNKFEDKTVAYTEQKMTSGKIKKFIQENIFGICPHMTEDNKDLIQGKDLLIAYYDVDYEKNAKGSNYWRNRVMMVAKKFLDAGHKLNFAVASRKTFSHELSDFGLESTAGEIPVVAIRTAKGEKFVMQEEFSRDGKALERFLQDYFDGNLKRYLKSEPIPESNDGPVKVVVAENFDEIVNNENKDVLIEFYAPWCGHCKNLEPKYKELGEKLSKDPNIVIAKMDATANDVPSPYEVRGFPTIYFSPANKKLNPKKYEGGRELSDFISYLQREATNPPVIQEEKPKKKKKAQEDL

Target	lysine labeling ratio R10:1
SCARB1 (lysine site: K288) (UniProt Q8WTV0)	0.704 (active)
IGF2R (lysine site: K2197) (UniProt P11717)	8.12 (inactive)
SPTAN1 (lysine site: K2195) (UniProt Q13813)	1.91 (active)
CD97 (lysine site: K499) (UniProt P48960)	3.84 (inactive)
PDIA6 (lysine site: K245) (UniProt Q15084)	1.95 (active)
CDV3 (lysine site: K15) (UniProt Q9UKY7)	2.4 (inactive)
TCP1 (lysine site: K126) (UniProt P17987)	2.14 (inactive)
UniProt Q15149 (lysine site: K3027)	2.74 (inactive)
CCT3 (lysine site: K78) (UniProt P49368)	4.07 (inactive)
IQGAP1 (lysine site: K856) (UniProt P46940)	1.47 (active)
TALDO1 (lysine site: K321) (UniProt P37837)	0.79 (active)
UniProt P62244 (lysine site: K60)	2.48 (inactive)
PAWR (lysine site: K227) (UniProt Q96IZ0)	1.06 (active)
ITGA3 (lysine site: K895) (UniProt P26006)	2.18 (inactive)
CACNA2D1 (lysine site: K690) (UniProt P54289)	3.51 (inactive)
PDIA3 (lysine site: K347) (UniProt P30101)	5.72 (inactive)
CD109 (lysine site: K1105) (UniProt Q6YHK3)	1.09 (active)
